This is an account of results in ChEMBL document CHEMBL4513216, “Probing the Open Global Health Chemical Diversity Library for Multistage-Active Starting Points for Next-Generation Antimalarials” (ACS Infect Dis, 2020).

The structures appear in SMILES notation. Among all 68,000 compounds or so, about 2,700 (4%) showed an effect of 50% or more. Many of the other results were omitted from the sample, so strong results are more common in it than they were.

The subject of this assay is Plasmodium berghei. Kind of assay: Screen against P. berghei liver stage (PbLuc), transformed with Luciferase, at 2uM. Particulars: tested at 2 uM. Format: functional, HepG2.
Consider `N#Cc1cccc(CN2CC3(CCCCN3c3cncnc3)CC2=O)c1` (stereo not given), for which the INHIBITION is on record as -29.69%. Turning to `OC1(CNc2ccc(F)cc2)CCNCC1`, the INHIBITION worked out at 8.5%. The value for `COC[C@@]12CCC[C@@H]1CN(C(=O)Cc1ccco1)C2` was 53.08%; that for `Cc1nc(CN(C)C2CCN(Cc3nc4ccccc4s3)C2)no1` (stereo not given) was -75.02%; that for `O=C(CCCn1cncn1)N1CCC2(CCCN(CC3CC3)C2=O)C1` (stereo not given) was 23.19%. For the compound `Cc1ccc(C)c(C(=O)Nc2ccc(OC3CCN(C)CC3)cc2)c1`, the INHIBITION amounted to 29.71%. With `O=C(c1ccccc1)N1CCC2(CC1)CNc1c(F)cccc12`, the INHIBITION is -27.31%. The result for `COc1cc(CNC(=O)Nc2nnc(C3CC3)s2)ccc1O` reads 53.61%; that for `Cc1ccnc(C2CCN(C(=O)CCn3ncc4ccccc43)C2)n1` (stereo not given), 72.83%; that for `CCc1nc(CN2CCOC(CN(CC)c3cccnn3)C2)cs1` (stereo not given), -24.11%.

As to `CCN(CC)C(=O)c1ccc(Cl)c(NC(=O)c2cnc(C)cn2)c1`, the INHIBITION was determined as 20.71%. The value for `FC(F)(F)c1ccc2[nH]c([C@H]3CCNC3)nc2c1` was 62.8%; that for `Cc1cc(CN2C[C@@H]3CC[C@H]2CN(C2Cc4ccccc4C2)C3)on1` was 17.28%. As for `COCCN1CCC2(CCC1=O)CN(c1ccnc(SC)n1)CCN2C` (stereo not given), the INHIBITION stood at 1.85%.

Regarding `Cc1noc(CNC(=O)[C@@H](C)NC(=O)OC(C)(C)C)n1`, the INHIBITION came out at -29.78%. The result for `Cc1csc(N2CCCN(c3cc(C)nc(C)c3C#N)CC2)n1` reads -20.21%; that for `CC1CCCCN1C(=O)c1ccn(COc2ccc(F)cc2)n1` (stereo not given), -12.84%. The result for `COc1c(C2CCCN2Cc2nccn2C)c(C)nn1C` (stereo not given) reads 56.47%; that for `CCCn1nc(C)c(CNC(=O)c2snnc2C)c1C`, 32.26%. In the case of `Cc1cccc(N2CCC3(CCN(C(=O)c4cccnc4)CC3)C2)n1`, the INHIBITION is recorded as 7.29%. Regarding `O=S(=O)(N1CCC(n2cccc2)CC1)N1CCCC1c1ccco1` (stereo not given), the INHIBITION came out at 50.59%. The value for `Cn1cc(C(=O)CC2CCCN2C(=O)c2cccc3ncccc23)cn1` (stereo not given) was 51.19%; that for `CC(=O)N[C@H]1CCO[C@@H](c2cccc(NC(=O)c3ccc(=O)[nH]n3)c2)C1` was -3.15%; that for `Cc1ccccc1C1CCCN(C(=O)c2c[nH]c(=O)c(Cl)c2)C1` (stereo not given) was 23.16%.

In the case of `CCc1noc(CN(CC)C(=O)CC2C(=O)NCCN2CC(C)(C)C)n1` (stereo not given), the INHIBITION is on record as 43.6%. For `CNc1nc(C(=O)N2CCCn3nc(C(=O)N4CCCC4)cc3C2)cs1`, the INHIBITION is reported as -38.39%. The value for `CNc1cc(C2CN(Cc3scnc3C)CCO2)nc(C)n1` (stereo not given) was -1.07%; that for `Cc1ccc(CN(Cc2[nH]cnc2C)C2CC(C)(C)NC(C)(C)C2)o1` was -13%. For the compound `CN(Cc1ccccn1)C(=O)C(c1ccccc1)N1CCSCC1` (stereo not given), the INHIBITION is on record as 19.48%. Take `NC(=O)c1cccc2nc([C@H]3CCN(Cc4ccccc4F)C3)[nH]c12`: the INHIBITION is on record as 18.87%.
